Experimental data as given in PubChem BioAssay.
Unmarked numbers belong to inactive results. No rule for the calls is given here.

assay: inhibitors of hydroxyurea-induced Chk1 phosphorylation, primary screen, imaging, HeLa, phospho-Chk1 nuclear intensity (AID 1187); details: hydroxyurea-induced phospho-Chk1 immunofluorescence imaging, higher = more signal; also: test concentration not given here

SMILES	z-score
CCOC(=O)C[C@H]1[C@H](OC(=O)Cc2ccc3c(c2)OCO3)[C@@H](NC(=O)c2ccccc2)c2cc(OCCCO)ccc2N1C(=O)Cc1ccc(OC)cc1	-1.25
COC(=O)[C@@]1(Cc2ccc(OC)cc2)[C@H]2c3cc(C(=O)N(C)C)n(Cc4ccsc4Br)c3C[C@H]2CN1C(=O)c1ccccc1	0.984
CN(C)C(=O)[C@]1(Cc2ccccc2)N=C(c2ccc(OCCCO)cc2)O[C@@H]1c1ccccc1	-0.755
O=c1cccc(-c2ccccc2C(F)(F)F)o1	-1.66
COCCOC(=O)N1C(=O)[C@@]2(c3cc(C#CCCO)ccc31)[C@H](c1ccc(O)cc1)N1[C@H](c3ccccc3)[C@H](c3ccccc3)OC(=O)[C@H]1[C@@H]2C(=O)N1CCc2cc(OC)c(OC)cc2C1	0.0613
COCCCNC(=O)[C@@H]1c2ccccc2C(=O)N(Cc2cc(C(F)(F)F)cc(C(F)(F)F)c2)[C@H]1c1ccc(CO)cc1	-0.768
CN(C)C(=O)[C@]1(Cc2ccccc2CN=[N+]=[N-])N=C(c2ccc(OCCCO)cc2)O[C@@H]1c1ccccc1N=[N+]=[N-]	-0.903
C=CC[C@@]12N=C(c3ccc(OCCCO)cc3)O[C@@H]1c1ccccc1N(Cc1ccccc1)C2=O	0.552
COCCOC(=O)N1C(=O)[C@@]2(c3cc(C#CC4(O)CCCCCC4)ccc31)[C@H](c1ccc(OCCO)cc1)N1[C@H](c3ccccc3)[C@H](c3ccccc3)OC(=O)[C@H]1[C@@H]2C(N)=O	-0.215
